# Assay results: ChEMBL document CHEMBL4303097 (2020)
# Over roughly 1,500 compounds, “Inhibition index” has its median near 0.17; the highest 2% begin near 1.3. Shown is part of a subset that was picked to be rich in the highest values.
# Test system: SARS-CoV-2
# Experiment: Inhibition of cell viability relative to arbidol control (inhibition index > 1 indicates higher activity) measured by fluorescence (OD590nm) in Vero E6 cells infected with SARS-CoV-2 (strain BavPat1) at MOI 0.002 after 72hrs
# Format: functional, Chlorocebus sabaeus, Vero C1008
row,SMILES,Inhibition index
1,C=C[C@H]1CN2CC[C@H]1C[C@@H]2[C@@H](O)c1ccnc2ccc(OC)cc12.Cl.O,1.411
2,CCc1ccc(C(=O)C(C)CN2CCCCC2)cc1.Cl (stereo not given),1.254
3,C=C1/C(=C\C=C2/CCC[C@]3(C)[C@@H]([C@H](C)CCCC(C)C)CC[C@@H]23)C[C@@H](O)C[C@@H]1O [ALFACALCIDOL],-0.1396
4,C=CCc1ccccc1OCC(O)CNC(C)C.Cl (stereo not given) [ALPRENOLOL HYDROCHLORIDE],0.02886
5,C#C[C@]1(O)CC[C@H]2[C@@H]3CCC4=CC(=O)CC[C@]4(C)[C@H]3CC[C@@]21C [ETHISTERONE],0.1353
6,CCCSS/C(CCO)=C(\C)N(C=O)Cc1cnc(C)nc1N,0.2056
7,CN[C@H](CC(C)C)C(=O)N[C@H]1C(=O)N[C@@H](CC(N)=O)C(=O)N[C@H]2C(=O)N[C@H]3C(=O)N[C@H](C(=O)N[C@H](C(=O)O)c4cc(O)cc(O)c4-c4cc3ccc4O)[C@H](O)c3ccc(c(Cl)c3)Oc3cc2cc(c3O[C@@H]2O[C@H](CO)[C@@H](O)[C@H](O)[C@H]2O[C@H]2C[C@](C)(N)[C@H](O)[C@H](C)O2)Oc2ccc(cc2Cl)[C@H]1O.Cl,0.05858
8,CC(=O)OCC(=O)[C@@]1(O)CC[C@H]2[C@@H]3CCC4=CC(=O)CC[C@]4(C)[C@H]3[C@@H](O)C[C@@]21C [HYDROCORTISONE ACETATE],0.145
9,C#C[C@]1(O)CC[C@H]2[C@@H]3[C@H](C)CC4=C(CCC(=O)C4)[C@H]3CC[C@@]21C [TIBOLONE],0.3794
10,Nc1nc(/C(=C/CC(=O)O)C(=O)N[C@@H]2C(=O)N3C(C(=O)O)=CCS[C@H]23)cs1 [CEFTIBUTEN],0.07268
11,CC(CCc1ccccc1)NCC(O)c1ccc(O)c(C(N)=O)c1.Cl (stereo not given) [LABETALOL HYDROCHLORIDE],0.3584
12,C[C@]12CC[C@H](O)CC1=CC[C@@H]1[C@@H]2CC[C@]2(C)C(=O)CC[C@@H]12 [PRASTERONE],0.9295
13,CCC(=O)OC(OP(=O)(CCCCc1ccccc1)CC(=O)N1C[C@H](C2CCCCC2)C[C@H]1C(=O)O)C(C)C (stereo not given in full),1.038
14,O=C(O)Cc1ccccc1Oc1ccc(Cl)cc1Cl [FENCLOFENAC],0.3257
15,CC[C@H](C)[C@H](NC(=O)[C@H](Cc1ccc(O)cc1)NC(=O)[C@@H](NC(=O)[C@H](CCCNC(=N)N)NC(=O)[C@@H](N)CC(=O)O)C(C)C)C(=O)N[C@@H](Cc1c[nH]cn1)C(=O)N1CCC[C@H]1C(=O)N[C@@H](Cc1ccccc1)C(=O)O.O=C(O)C(F)(F)F,0.4608
16,Nc1cccc2c1C(=O)N(C1CCC(=O)NC1=O)C2=O (stereo not given) [POMALIDOMIDE],-0.01474
17,CC(C)NCC(O)c1ccc2ccccc2c1.Cl (stereo not given),0.8858
18,Cc1ccc(C(=O)C(C)CN2CCCCC2)cc1.Cl (stereo not given) [TOLPERISONE HYDROCHLORIDE],1.172
19,Cl.Cl.NCCc1cc[nH]n1,0.03591
20,CC#C[C@]1(O)CC[C@H]2[C@@H]3CCC4=CC(=O)CCC4=C3[C@@H](c3ccc(N(C)C)cc3)C[C@@]21C [MIFEPRISTONE],0.1807

row,SMILES,Inhibition index
1,CN(C)CCc1c[nH]c2ccc(Cn3cncn3)cc12.O=C(O)c1ccccc1 [RIZATRIPTAN BENZOATE],0.7991
2,CNC(=C[N+](=O)[O-])NCCSCc1ccc(CN(C)C)o1.Cl [RANITIDINE HYDROCHLORIDE],0.09309
3,CC1(C)S[C@@H]2[C@H](NC(=O)[C@H](N)c3ccccc3)C(=O)N2[C@H]1C(=O)OC1OC(=O)c2ccccc21.Cl (stereo not given in full) [TALAMPICILLIN HYDROCHLORIDE],0.5053
4,CS(=O)(=O)O.Cc1ccc2c(c1)c1c3n2CCNC3CCC1 (stereo not given),0.5995
5,NC(=O)c1cc[n+](CC2=C(C(=O)O)N3C(=O)[C@@H](NC(=O)[C@@H](c4ccccc4)S(=O)(=O)O)[C@H]3SC2)cc1.O.[Na+],0.1703
6,CCOC(=O)c1c(N)sc2c1CCN(Cc1ccccc1)C2.Cl,0.8505
7,O=C1Nc2ccc(Cl)cc2[C@@](C#CC2CC2)(C(F)(F)F)O1 [EFAVIRENZ],-0.107
8,CCOc1ccc2ccccc2c1C(=O)N[C@@H]1C(=O)N2[C@@H]1SC(C)(C)[C@@H]2C(=O)[O-].O.[Na+] [NAFCILLIN SODIUM],0.3633
9,Nc1ccc(S(=O)(=O)[N-]c2cnc3ccccc3n2)cc1.[Na+] [SULFAQUINOXALINE SODIUM],-0.000446
10,O=C1CN(/N=C/c2ccc(-c3ccc([N+](=O)[O-])cc3)o2)C(=O)[N-]1.[Na+] [DANTROLENE SODIUM],0.3986
11,N=C(N)NCCN1CCCCCCC1.N=C(N)NCCN1CCCCCCC1.O=S(=O)(O)O [GUANETHIDINE SULFATE],0.04902
12,CCCCCN(CCCCC)C(=O)C(CCC(=O)[O-])NC(=O)c1ccc(Cl)c(Cl)c1.[Na+] (stereo not given) [LORGLUMIDE SODIUM],0.5123
13,CN[C@@H]1[C@H](O)[C@H](NC)[C@H]2O[C@@]3(O)C(=O)C[C@@H](C)O[C@H]3O[C@@H]2[C@H]1O.Cl.Cl,0.1494
14,CC(=O)[N-]S(=O)(=O)c1ccc(N)cc1.O.[Na+] [SULFACETAMIDE SODIUM],0.002362
15,CCOC(=O)O[C@]1(C(=O)COC(=O)CC)CC[C@H]2[C@@H]3CCC4=CC(=O)C=C[C@]4(C)[C@H]3[C@@H](O)C[C@@]21C [PREDNICARBATE],1.368
16,C/C(=C(\CCOC(=O)c1ccccc1)SS/C(CCOC(=O)c1ccccc1)=C(\C)N(C=O)Cc1cnc(C)nc1N)N(C=O)Cc1cnc(C)nc1N,1.055
17,Cl.O=C(OCC(O)CO)c1ccccc1Nc1ccnc2cc(Cl)ccc12 (stereo not given),0.07624
18,COc1cccc2c1C(=O)c1c(O)c3c(c(O)c1C2=O)C[C@@](O)(C(=O)CO)C[C@@H]3O[C@H]1C[C@H](N)[C@H](O)[C@H](C)O1.Cl [DOXORUBICIN HYDROCHLORIDE],-0.06911
19,CCCCc1oc2ccccc2c1C(=O)c1cc(I)c(OCCN(CC)CC)c(I)c1.Cl [AMIODARONE HYDROCHLORIDE],-0.1051
20,CC(C(=O)O)c1ccc(N2CC=CC2)c(Cl)c1 (stereo not given) [PIRPROFEN],0.2333

row,SMILES,Inhibition index
1,CC(=O)S[C@@H]1CC2=CC(=O)CC[C@]2(C)[C@H]2CC[C@@]3(C)[C@@H](CC[C@@]34CCC(=O)O4)[C@H]12 [SPIRONOLACTONE],0.4829
2,N[C@H]1CONC1=O [LEVCYCLOSERINE],1.42
3,CCc1c(C)[nH]c2c1C(=O)C(CN1CCOCC1)CC2.Cl (stereo not given) [MOLINDONE HYDROCHLORIDE],0.4807
4,CC(=O)OCC1=C(C(=O)[O-])N2C(=O)[C@@H](NC(=O)Cc3cccs3)[C@H]2SC1.[Na+] [CEPHALOTHIN SODIUM],0.1149
5,COc1ccc(C[C@@H]2c3cc(OC)c(OC)cc3CC[N@+]2(C)CCC(=O)OCCCCCOC(=O)CC[N@@+]2(C)CCc3cc(OC)c(OC)cc3[C@H]2Cc2ccc(OC)c(OC)c2)cc1OC.O=S(=O)([O-])c1ccccc1.O=S(=O)([O-])c1ccccc1 [CISATRACURIUM BESYLATE],1.338
6,CC(C)NCC(O)c1cc(O)cc(O)c1.CC(C)NCC(O)c1cc(O)cc(O)c1.O=S(=O)(O)O (stereo not given) [METAPROTERENOL SULFATE],0.06285
7,C/C(=C(/CCO)SSCC1CCCO1)N(C=O)Cc1cnc(C)nc1N.Cl (stereo not given),1.385
8,CCOC(=O)C1=C[C@@H](OC(CC)CC)[C@H](NC(C)=O)[C@@H](N)C1.O=P(O)(O)O [OSELTAMIVIR PHOSPHATE],-0.01747
9,CC(C)(C)NCC(O)c1ccc(O)c(CO)c1 (stereo not given) [ALBUTEROL],0.0995
10,Cl.Oc1ccc2c3c1O[C@H]1[C@@H](O)CC[C@@]4(O)[C@@H](C2)N(CC2CCC2)CC[C@]314 [NALBUPHINE HYDROCHLORIDE],0.2089
11,CC1(C)S[C@@H]2[C@H](NC(=O)[C@@H](c3ccccc3)S(=O)(=O)O)C(=O)N2[C@H]1C(=O)O.[Na+].[Na+],0.4594
12,CN1CCC(=C2c3ccccc3CC(=O)c3sccc32)CC1.O=C(O)/C=C/C(=O)O [KETOTIFEN FUMARATE],0.837
13,C[C@]12CCC(=O)C=C1C=C[C@@H]1[C@@H]2CC[C@@]2(C)[C@H]1CC[C@@]2(O)CCC(=O)[O-].[K+] [CANRENOATE POTASSIUM],0.2042
14,CCOC(=O)NNc1nncc2ccccc12.Cl [TODRALAZINE HYDROCHLORIDE],-0.005099
15,CC[C@H]1OC(=O)[C@H](C)[C@@H](O[C@H]2C[C@@](C)(OC)[C@@H](O)[C@H](C)O2)[C@H](C)[C@@H](O[C@@H]2O[C@H](C)C[C@H](N(C)C)[C@H]2O)[C@](C)(O)C[C@@H](C)C(=O)[C@H](C)[C@@H](O)[C@]1(C)O [ERYTHROMYCIN],0.0005254
16,CN1CCc2cccc3c2[C@H]1Cc1ccc(O)c(O)c1-3.CN1CCc2cccc3c2[C@H]1Cc1ccc(O)c(O)c1-3.Cl.Cl.O [APOMORPHINE HYDROCHLORIDE],0.4481
17,CC(C)(O/N=C(\C(=O)N[C@@H]1C(=O)N2C(C(=O)[O-])=C(C[n+]3ccccc3)CS[C@H]12)c1csc(N)n1)C(=O)O.O.O.O.O.O,0.06868
18,Cc1cc(O)c(C(=O)N[C@@H](C(=O)N[C@@H]2C(=O)N3C(C(=O)O)=C(CSc4nnnn4C)CS[C@H]23)c2ccc(O)cc2)cn1 [CEFPIRAMIDE],0.7171
19,Cc1cc(/C=C/c2ccc3cc(N(C)C)ccc3[n+]2C)c(C)n1-c1ccccc1.Cc1cc(/C=C/c2ccc3cc(N(C)C)ccc3[n+]2C)c(C)n1-c1ccccc1.O=C([O-])c1cc2ccccc2c(Cc2c(O)c(C(=O)[O-])cc3ccccc23)c1O [PYRVINIUM PAMOATE],-0.3469
20,Cc1cccc(C)c1NC(=O)CC12CCCN1CCC2.Cl,0.08672
